Measurements published in PubChem BioAssay AID1259422 (The Scripps Research Institute Molecular Screening Center, 2018).
Where “and” joins values, the source holds several entries; their conditions need not be identical. Identical values can stand only once. Hit rate of the full screen: of about 640,000 compounds, about 9,300 (1.5%) were called active. This is one part of a sample in which actives are shown more often than they occur. Values without a mark were called inactive. Cut-off read from the data, not from the text of the source: active = inhibition above about 32%; inactive = the rest.

assay: TEAD-YAP interaction inhibition, primary screen, TEAD-YAP interaction inhibitor project, luminescence, HEK-TIYL cells (AID 1259422); details: TEAD-Gal4/YAP UAS-luciferase luminescence, at 9.12 µM, stronger effect = higher value;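 note: 0% = median of test compound wells and 100% = reference inhibitor wells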

| Structure (SMILES) | inhibition |
| --- | --- |
| CCS(=O)(=O)c1cc([N+](=O)[O-])c(Sc2ccccc2N)s1 | 75.8% (active) |
| Fc1ccc(CSc2nc(NCc3ccccc3)c3ccccc3n2)cc1 | -9.53% |
| O=C(Oc1ccc2c(c1)C(=O)c1cc(OC(=O)c3cccnc3)ccc1-2)c1cccnc1 | -14.7% |
| Oc1ccc(Cl)cc1C1=Nc2ccccc2N=C(c2cccc(F)c2)C1 | -24.4% |
| C[C@H]1O[C@@H](O[C@H]2[C@@H](O)C[C@H](O[C@H]3[C@@H](O)C[C@H](O[C@H]4CC[C@]5(C)C6C[C@@H](O)[C@]7(C)[C@@H](C8=CC(=O)OC8)CC[C@]7(O)C6CC[C@@H]5C4)O[C@@H]3C)O[C@@H]2C)C[C@H](O)[C@@H]1O (stereo partly specified) | 99.7% (active) and 101% (active) |
| Cc1[nH]c2ccccc2c1C(Nc1nccs1)c1ccccc1O (stereo unspecified) | 2.06% |
| O=C(Nc1ccccn1)c1cc2c(s1)CCCC2 | 93.2% (active) |
| O=C1C(=O)N(CCCn2ccnc2)C(c2ccc(Cl)cc2)/C1=C(/O)c1ccccc1 (stereo unspecified) | 7.39% |
| COc1cc(C2C(C(=O)OC3CCCCC3)=C(C)NC3=C2C(=O)CC(c2ccccc2)C3)cc(Cl)c1O (stereo unspecified) | -1.53% |
| O=S(=O)(NCc1ccccc1)c1cccc(S(=O)(=O)NCc2ccccc2)c1 | 4.17% |
| O=C1c2cc(S(=O)(=O)N3CCCC3)ccc2-c2ccc(S(=O)(=O)N3CCCC3)cc21 | -1.36% |
| Cc1csc(=Nc2ccccc2)n1C1CCCC1 | -5.23% |
| CCOC(=O)c1ccc2nc(C34CC5CC(CC(C5)C3)C4)ccc2c1 | 46.2% (active) |
| Cc1ccc(N(C(=O)c2snc(C(N)=O)c2N)C(C)C(=O)NC(C)(C)C)cc1C (stereo unspecified) | -0.01% |
| c1ccc(-n2cnc3c(NCc4nc5ccccc5[nH]4)nc(Nc4nccc5ccccc45)nc32)cc1 | 7.74% |
| COc1cccc(/C=N/Nc2ncc(C(F)(F)F)cc2Cl)c1O | 49.5% (active) |
| N#Cc1c(-n2ncnc2-c2ccc3c(c2)OCO3)sc2c1CCCC2 | -2.41% |
| COc1ccc2c(c1)CC(C(=O)Nc1ccc(-c3ccncc3)cc1OC(C)CN(C)C)CO2 (stereo unspecified) | -0.11% |
| COc1ccc2oc(=O)c(-c3csc(NC(=O)c4ccccc4)n3)cc2c1 | 1.86% |
| COC(=O)c1c(NC(=O)C(C)N2C(=O)c3ccccc3C2=O)sc2c1CCCC2 (stereo unspecified) | -8.49% |
| COC(=O)CCNc1ccc2c(c1)OCCO2 | 33.2% (active) |
| CC(C)CC(C(=O)N1CCOCCN(C(=O)C(CC(C)C)N2C(=O)c3ccccc3C2=O)CCOCC1)N1C(=O)c2ccccc2C1=O (stereo unspecified) | -2.73% |
| COc1ccc(-c2nc3ncnc(NCCc4ccc(O)cc4)c3[nH]2)cn1 | 58.2% (active) |

| Structure (SMILES) | inhibition |
| --- | --- |
| COc1ccc(CCNC(=O)CCn2c(SCc3cccc(Cl)c3)nc3ccccc3c2=O)cc1OC | -6.64% |
| CC1=C(C#N)C(c2ccc3c(c2)OCO3)C2=C(CC(C)(C)CC2=O)N1 (stereo unspecified) | 10.8% |
| CCN(CC(=O)Nc1ccccc1OC)Cc1nc2scc(-c3ccccc3)c2c(=O)[nH]1 | -1.6% |
| CCOc1ccc(C(=O)NCC(=O)OCC#N)cc1 | 0.54% |
| Cc1ccc2oc(C(=O)Nc3ccccc3F)cc(=O)c2c1 | 4.72% |
| O=C1c2cccnc2C(=O)N1CNc1ccccc1 | 2.66% |
| CN(C)c1ccc(-c2nc3ccc(C(=O)O)cc3s2)cc1 | 96.5% (active) |
| O=C(CN(c1cc(C(F)(F)F)ccc1Cl)S(=O)(=O)c1ccccc1)NCc1ccncc1 | 3.78% |
| O=C(O)c1cc(N=Cc2cc(Br)cc(Cl)c2O)ccc1O | -2.5% |
| COC(=O)N1CCC(C(=O)N(C)C(c2ccc(F)cc2)c2ccccn2)CC1 (stereo unspecified) | 11.1% |
| O=C(c1cc(-c2cccs2)on1)N1CCCC1 | -49.2% |
| Cc1c(C2=N/C(=C/c3cccc(Cl)c3Cl)C(=O)O2)cccc1[N+](=O)[O-] | -5.1% |
| CCOc1cccc(-c2cc(C(=O)N/N=C/c3ccccc3O)[nH]n2)c1 | -2.87% |
| CCCCOC(=O)C1=C(C)NC2=C(C(=O)CC(C)(C)C2)C1c1ccc(Cl)cc1Cl (stereo unspecified) | 1.21% |
| Cc1cc(O)cc2c1C(=O)/C(=C/c1cc3ccccc3o1)O2 | 71.4% (active) |
| CCOc1cc(C(=O)OCc2cc(C(C)=O)ccc2OC)cc(OCC)c1OCC | -5.65% |
| CCCCOC(=O)c1cc(-c2ccc(OC)cc2)nc2ccc(Br)cc12 | 0.12% |
| Cc1cc2oc(=O)cc(C)c2cc1NC(=O)COc1ccccc1 | 18.6% |
| COc1ccc(CC(=O)Nc2nnc(SCC(=O)Nc3nnc(C)s3)s2)cc1 | 12.5% |
| O=C(Nc1ccc(F)c(F)c1)c1ccc(N2CC3CC(C2)c2cccc(=O)n2C3)c(NC(=O)c2cccc(C(F)(F)F)c2)c1 (stereo unspecified) | -14.9% |
| O=C(O)c1cc(-c2ccc(-c3ccccc3)cc2)nc2ccccc12 | 84.8% (active) |
| COc1ccc(Nc2ncnc3ccc(Br)cc23)cc1 | 33.4% (active) |
| CC(C)CCNC(=O)C1CC(=O)N(C2CCCCC2)C1 (stereo unspecified) | 1.78% |
